# Source: PubChem BioAssay (NCI)
# Where “and” joins values, the source holds several entries; their conditions need not be identical. Identical values can stand only once. About 83,000 compounds went through this panel and 20% of them were active in at least one assay; those are over-represented in the sample as a whole.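 The test compound was applied at a single concentration to cells in 96-well plates for 48 hours, and percent growth was recorded.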 Calls of active or inactive are those of the source. How the source made its calls: active means growth percent below 10; inactive means the rest.
# Test system: HL-60(TB) leukemia
# Assay: NCI-60 one-dose screen, 48 h (100 = growth as untreated, 0 = no growth, -100 = all killed)
# Conditions: 10 µM unless noted
row,Compound,growth
1,CSc1ccc(/C=C2\C=C(CC(=O)NCc3ccc(C(=O)c4ccccc4)cc3)c3cc(F)ccc32)cc1,-30.3% (active)
2,COc1ccc(/C=C(/C(=O)N2CCN(c3ccccc3)CC2)c2cc(OC)c(OC)c(OC)c2)cc1N,-37.5% (active)
3,O=S(=O)(NCCNc1cc(-c2c(-c3cccc(O)c3)nc3sccn23)ccn1)c1ccc(C(F)(F)F)cc1,15.7% (inactive)
4,CCOC(=O)C1=C(C)n2nc(CC#N)c(C#N)c2NC1c1ccc(Cl)cc1 (stereo not given),105% (inactive)
5,COc1ccc2nc(NC(=O)CSc3nnc4n3S(=O)(=O)c3ccccc3N4c3ccccc3)sc2c1,-83.2% (active)
6,COc1ccc(Cn2c(NCCCN(C)C)nc(=O)n(Cc3ccc(F)cc3)c2=O)cc1,95.7% (inactive)
7,Cn1cc(C(=O)c2nc(-c3c[nH]c4ccccc34)no2)c2cc(F)ccc21,-6.73% (active)
8,CCCCOc1ccc(/C=N/Nc2cc(C)nc3ccc(Cl)cc23)cc1,-30.2% (active)
9,Cc1c(C(N)=O)sc2ncn(CC(=O)NN=C3CCCCC3)c(=O)c12,123% (inactive)
10,C=C(C)[C@@H]1CC[C@]2(C(=O)OCCCC[P+](c3ccccc3)(c3ccccc3)c3ccccc3)CC[C@]3(C)[C@H](CC[C@@H]4[C@@]5(C)CC[C@H](OC(=O)C(Cl)Cl)C(C)(C)[C@@H]5CC[C@]43C)[C@@H]12,-49.9% (active)
11,O=C(O)CC(Cl)C(Cl)CC(=O)O (stereo not given),99.5% (inactive)
12,COC(C(=O)[C@@H](O)[C@@H](C)O)[C@@H]1Cc2cc3cc(O[C@H]4C[C@@H](O[C@H]5C[C@@H](O)[C@H](O)C(C)O5)[C@H](O)C(C)O4)cc(O)c3c(O)c2C(=O)[C@H]1O[C@H]1C[C@@H](O[C@H]2C[C@@H](O[C@H]3C[C@@H](OC)[C@H](O)C(C)O3)[C@@H](O)C(C)O2)[C@H](O)C(C)O1 (stereo not given in full),81.5% (inactive)
13,CCCCCCCCCCCCN1CCCC(C)C1 (stereo not given),55.6% (inactive)
14,CN(C)c1ccc(-c2cc(-c3cccc(NS(C)(=O)=O)c3)nc(N)c2C#N)cc1,2.91% (active)
15,CCN(CC)C(=S)SC(SC(=S)N(CC)CC)C(=O)c1nnn(-c2ccc([N+](=O)[O-])cc2)c1C,82.4% (inactive)
16,CSc1nc(N)c(N)c(N)n1,77.8% (inactive)
17,Clc1ccc(-c2ccc(CNCC3CCNCC3)o2)c(-c2ccccc2)c1,-62.3% (active)
18,CCN1C(=S)N(c2ccccc2)C2NC(=S)N(/N=C/C=C/c3ccccc3OC)C21 (stereo not given),-52.9% (active)

row,Compound,growth
1,CCC(=O)OCc1ccc(OC)cc1,97% (inactive)
2,CC(C)OC(=O)Nn1cnc2ccccc21,96.5% (inactive)
3,CN(C)C1CCN(Cc2ccc(NC(=O)c3cncc(C#Cc4cnc(N)c5ncccc45)c3)cc2C(F)(F)F)CC1,73.6% (inactive)
4,COc1ccc(OC)c(/C=C2\Oc3cc(OCCN4CCC(Cc5ccccc5)CC4)ccc3C2=O)c1,98.2% (inactive)
5,CCNCc1ccncc1,95.8% (inactive)
6,O=C(Nc1ccc(-c2nc(-c3cccc(OCCN4CCOCC4)c3)c(-c3ccnc(Br)c3)[nH]2)cc1)c1ccccc1,-41.2% (active)
7,CC(=O)Cc1nsc(NC(=O)c2cc(-c3cc(Cl)cc(Cl)c3)oc2C)n1,96.5% (inactive)
8,CCN(CC)CCCC(C)N=c1cc(Nc2cc(=NC(C)CCCN(CC)CC)c3cc(OC)ccc3o2)oc2ccc(OC)cc12 (stereo not given),-65.3% (active)
9,CC(=O)OCC1OC(OC(C)=O)C(OC(C)=O)C(OC(C)=O)C1OC(C)=O (stereo not given),120% (inactive) and 101% (inactive)
10,NC(=O)c1cccc(-n2ccc3cc(NC(=O)Nc4ccc(Cl)c(C(F)(F)F)c4)ccc32)n1,99.3% (inactive)
11,CCCCOc1ccc(NC(=O)n2nc(N=NN(C)C)c3ccc(Cl)cc32)cc1,107% (inactive)
12,c1nc(SC2=NCCN2)c2[nH]cnc2n1,22.6% (inactive)
13,COc1ccc(-c2nc(/C=N/Nc3cc(C)nc4ccc(Cl)cc34)c(C)o2)cc1,-41% (active)
14,O=c1c2ccccc2oc2ccc(OCCCCCN3CCCCCC3)cc12,38% (inactive)
15,Cn1cc(-c2csc(-c3cn(CCNC(=O)OC(C)(C)C)c4ccccc34)n2)c2cccnc21,45.9% (inactive)
16,C#C[C@]1(O)CC[C@H]2[C@@H]3CC=C4c5nc(Nc6ccc(OC)cc6OC)sc5CC[C@]4(C)[C@H]3CC[C@@]21C,17.9% (inactive)
17,COc1ccc(/C=C/c2nnc(/C=C/c3ccc(OC)c(OC)c3)o2)cc1OC,12.1% (inactive)
